± gives the standard deviation.
System: MILI (PIWIL2) piRISC loaded with L1MC piRNA (26 nt)
Experiment: pre-steady-state target cleavage rate (min^-1); guide: L1MC piRNA 5'p-UAACUAAAUACUAUGCAAGCUGUAGG; MIWI and MILI are mouse PIWI proteins and EfPiwi is from a freshwater sponge; tags in brackets are library labels; higher = faster piRNA-guided slicing of the target
Conditions: auxiliary factor: 500 nM mouse GTSF1
Method in brief: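 Cleave-'n-Seq reactions paired 0.1 nM transcribed, DNA-blocked target RNA library with 1 nM active affinity-purified piRISC holding one synthetic guide, plus or minus 500 nM GTSF1 partner protein, in HEPES–potassium acetate buffer at 33 °C for 0–8 or 0–960 min. After sequencing of uncleaved targets and normalisation to depth and weakly complementary targets, the pre-steady-state cleavage rate was taken from a burst-and-steady-state fit. Three trials were pooled, and k3 was capped at 0.0001 min^-1.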

**Q.** For UCCUGGAUCAGCUUGCAAGUAUUUAGUUA, which “pre-steady-state target cleavage rate” value is on record?
**A.** Its value is 0.0793 ± 0.011.

**Q.** With UCCUGGAUGUCCAAGCAUAGUAUUUAGUUA as the sequence, how does the “pre-steady-state target cleavage rate” value read?
**A.** Its value is 0.0263 ± 0.0097.

**Q.** For UCCUGGAUGAGCUUGCAUUGUAUUUAGUUA, which “pre-steady-state target cleavage rate” value is on record?
**A.** The value was 0.139 ± 0.013.

**Q.** Which “pre-steady-state target cleavage rate” value does the source give for UCCUGGAUGUGGUUGCAUUGUAUUUAGUUA here?
**A.** Its value is 0.0353 ± 0.0089.

**Q.** How did the “pre-steady-state target cleavage rate” value turn out when UCCUGGAACAGCUUGGAUUGUAUUUAGUUA was run?
**A.** The value was 0.0767 ± 0.011.

**Q.** How did the “pre-steady-state target cleavage rate” value turn out when UCCUGGAUGUCGUUGCAUAGUAAAUAGUUA was run?
**A.** Its value is 0.0599 ± 0.019.

**Q.** With UCCUGGAUGUCGAUGCCUAGUAUUUAGUUA as the sequence, how does the “pre-steady-state target cleavage rate” value read?
**A.** The value was 0.0127 ± 0.0028.

**Q.** For UCCUGGAUGUCGUUGCAUAGUAUUGAGUUA, which “pre-steady-state target cleavage rate” value is on record?
**A.** The value was 0.0312 ± 0.011.

**Q.** UCCUGGAUGUCCUUGCAUAGGUAUUUAGUUA was tested. Which “pre-steady-state target cleavage rate” value did it give?
**A.** The value was 0.00785 ± 0.0038.

**Q.** For UCCUGGUACAGGCUUGCAUAGUAUUUAGUUA, which “pre-steady-state target cleavage rate” value is on record?
**A.** The value was 0.203 ± 0.026.

**Q.** Which “pre-steady-state target cleavage rate” value does the source give for UCCUGCUACAGCUUGCAUUCUAUUUAGUUA here?
**A.** The value was 0.0454 ± 0.0087.

**Q.** With UCCUGGUACAGCAACCAUAGUAUUUAGUUA as the sequence, how does the “pre-steady-state target cleavage rate” value read?
**A.** The value was 0.286 ± 0.042.

**Q.** How did the “pre-steady-state target cleavage rate” value turn out when UCCUGGAUGUCGAAGCAUAGUACUUUAGUUA was run?
**A.** The value was 0.00532 ± 0.0027.

**Q.** How did the “pre-steady-state target cleavage rate” value turn out when UCCUGGAUCAGCUUCCUUAGUAUUUAGUUA was run?
**A.** The value was 0.122 ± 0.018.

**Q.** UCCUCCUACAGCAAGCAUAGUAUUUAGUUA was tested. Which “pre-steady-state target cleavage rate” value did it give?
**A.** The value was 0.281 ± 0.014.

**Q.** How did the “pre-steady-state target cleavage rate” value turn out when UCCUGGAUGUCGUUGCAUAGUAUUUAGUAA was run?
**A.** The value was 0.191 ± 0.03.

**Q.** With UCCUGGAUGUGCUUGCAUAGUACUUAGUUA as the sequence, how does the “pre-steady-state target cleavage rate” value read?
**A.** Its value is 0.105 ± 0.022.

**Q.** How did the “pre-steady-state target cleavage rate” value turn out when UCCUGGAUGUGUUGCAUAGUAUUUAGUUA was run?
**A.** Its value is 0.173 ± 0.022.

**Q.** How did the “pre-steady-state target cleavage rate” value turn out when UCCUGGAACUGCUUGCAUAGUAUUAAGUUA was run?
**A.** The value was 0.173 ± 0.022.

**Q.** Which “pre-steady-state target cleavage rate” value does the source give for UCCUGGAUGAGCUUCCAAAGUAUUUAGUUA here?
**A.** Its value is 0.0331 ± 0.0072.

**Q.** Which “pre-steady-state target cleavage rate” value does the source give for UCCUGGAUGUGCUUGCAUAGUAUUUAGUGUA here?
**A.** Its value is 0.101 ± 0.015.

**Q.** How did the “pre-steady-state target cleavage rate” value turn out when UCCUGGAUGAGCAUGGAUAGUAUUUAGUUA was run?
**A.** Its value is 0.189 ± 0.019.

**Q.** How did the “pre-steady-state target cleavage rate” value turn out when UCCUGGAUGUCGUUGCAUAGUAUCUUAGUUA was run?
**A.** Its value is 0.0991 ± 0.021.

**Q.** With UCCUGGAUGUCGUUGCAUAGUUUUUAGUUA as the sequence, how does the “pre-steady-state target cleavage rate” value read?
**A.** Its value is 0.00524 ± 0.0046.

**Q.** For UCCUGGUACAGCUUGCAUAGUAUUUAGUCUA, which “pre-steady-state target cleavage rate” value is on record?
**A.** The value was 0.0602 ± 0.024.

**Q.** Which “pre-steady-state target cleavage rate” value does the source give for UCCUGGAUGUGCUUGGAUAGUAUAUAGUUA here?
**A.** The value was 0.118 ± 0.026.

**Q.** How did the “pre-steady-state target cleavage rate” value turn out when UCCUGGAUGAGCAUGCAUAGUAUUAAGUUA was run?
**A.** The value was 0.22 ± 0.024.

**Q.** Which “pre-steady-state target cleavage rate” value does the source give for UCCUGCUACAGCUUGCAUGUAUUUAGUUA here?
**A.** Its value is 0.104 ± 0.02.

**Q.** UCCUGGAUGUGCUUGCAUACAAUUUAGUUA was tested. Which “pre-steady-state target cleavage rate” value did it give?
**A.** The value was 0.00405 ± 0.0039.

**Q.** Which “pre-steady-state target cleavage rate” value does the source give for UCCUGGAUGUCGAACCAAAGUAUUUUGUUA here?
**A.** Its value is less than 0.0001.

**Q.** UCCUGGAUGUGCUUGCAUAGUAUUUUAGUUA was tested. Which “pre-steady-state target cleavage rate” value did it give?
**A.** Its value is 0.101 ± 0.018.

**Q.** How did the “pre-steady-state target cleavage rate” value turn out when UCCUGGAUGACCUUGCAUAGUAUAUAGUUA was run?
**A.** The value was 0.167 ± 0.034.

**Q.** For UCCUGGAUGUCCAUGCAUAGUAUUUAGUUA, which “pre-steady-state target cleavage rate” value is on record?
**A.** Its value is 0.0603 ± 0.016.

**Q.** Which “pre-steady-state target cleavage rate” value does the source give for UCCUGGUACAGCUUGCUUUGUAUUUAGUUA here?
**A.** The value was 0.123 ± 0.017.

**Q.** Which “pre-steady-state target cleavage rate” value does the source give for UCCUGGAUGUGCUUGCAAAGUAUAUAGUUA here?
**A.** Its value is 0.0264 ± 0.0072.

**Q.** Which “pre-steady-state target cleavage rate” value does the source give for UCCUGCUACAGCUUGCAUUGUAUAUAGUUA here?
**A.** Its value is 0.194 ± 0.028.

**Q.** With UCCUGGAUGUCCUUGCAUACUAUUUAGUUA as the sequence, how does the “pre-steady-state target cleavage rate” value read?
**A.** The value was 0.0324 ± 0.01.

**Q.** Which “pre-steady-state target cleavage rate” value does the source give for UCCUGGAUGUCGUAGCAUAGUAUUAAGUUA here?
**A.** The value was 0.0506 ± 0.013.

**Q.** For UCCUGGAUGUCGAUGGAUAGUAUUUAGUUA, which “pre-steady-state target cleavage rate” value is on record?
**A.** The value was 0.0431 ± 0.0076.

**Q.** How did the “pre-steady-state target cleavage rate” value turn out when UCCUGGAUGUCCUUGCAUACUUUUUAGUUA was run?
**A.** The value was 0.00626 ± 0.004.
